This is a sample that favours compounds with a hit; in the whole collection about 3% have one here.
Shn3 3UTR inh = inhibitors of Schnurri-3 3'UTR reporter in osteoblasts; Clone20 osteoblast Shn3 3'UTR firefly luciferase, 24 h; inhibition, % at 12.5 µM; 0.52% of 360,000 active;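 active means mean inhibition of at least 75% with every replicate also reaching 75%; inconclusive means mean inhibition at least 75% but some replicate below; inactive means mean inhibition below 75%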
ABHD5-PLIN5 inh = ABHD5-PLIN5 protein interaction inhibition | Q00G26+Q8WTS1 | Split G. princeps luciferase complementation, luminescence, 4 h | inhibition, % at 4 µM | 0.78% of 360,000 active;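 active means inhibition above the mean inhibition across every tested compound plus 3 SD, cut at about 22% in these data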
Target sequence (Q00G26 whole entry, looked up): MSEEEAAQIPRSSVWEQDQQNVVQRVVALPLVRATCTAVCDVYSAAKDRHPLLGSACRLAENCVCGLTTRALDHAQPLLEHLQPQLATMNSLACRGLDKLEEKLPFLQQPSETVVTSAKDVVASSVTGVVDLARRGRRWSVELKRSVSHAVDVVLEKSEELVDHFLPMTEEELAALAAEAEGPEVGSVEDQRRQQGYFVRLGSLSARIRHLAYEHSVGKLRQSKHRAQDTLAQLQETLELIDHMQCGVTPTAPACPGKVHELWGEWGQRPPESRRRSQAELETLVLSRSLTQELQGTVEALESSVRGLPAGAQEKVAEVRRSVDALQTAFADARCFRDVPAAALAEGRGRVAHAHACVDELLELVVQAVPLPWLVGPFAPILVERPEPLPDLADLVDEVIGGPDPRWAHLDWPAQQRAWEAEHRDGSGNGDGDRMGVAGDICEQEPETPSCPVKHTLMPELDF
Target sequence (Q8WTS1 whole entry, looked up): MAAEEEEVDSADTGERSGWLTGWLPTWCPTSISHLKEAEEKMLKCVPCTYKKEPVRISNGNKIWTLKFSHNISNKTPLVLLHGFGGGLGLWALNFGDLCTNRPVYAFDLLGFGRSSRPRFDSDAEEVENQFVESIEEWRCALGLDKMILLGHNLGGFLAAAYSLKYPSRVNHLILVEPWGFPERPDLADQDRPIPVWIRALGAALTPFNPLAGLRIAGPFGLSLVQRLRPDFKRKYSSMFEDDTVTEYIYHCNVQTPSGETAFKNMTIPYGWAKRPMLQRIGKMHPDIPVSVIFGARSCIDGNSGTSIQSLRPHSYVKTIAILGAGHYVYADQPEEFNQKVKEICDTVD
TRPM1 prom inh = MITF TRPM1 promoter inhibition in SK-MEL-5 cells. AID 488899. 0.83% of 330,000 active. inhibition, % at 12.5 µM. SK-MEL-5 TRPM1 promoter luciferase, 24 h;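 active means mean inhibition across replicates of 60% or more, whatever share of single replicates reaches that level; inconclusive means some that reach 60%, reason not given; inactive means mean inhibition across replicates below 60%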
Peg3 prom inh = Peg3 promoter activity inhibition | HeLa PEG-Prom luciferase reporter, luminescence, overnight | 1.7% of 360,000 active | inhibition, % at 20 µM;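 active means inhibition of at least 50% at 20 µM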
PAX8 reporter = inhibitors of PAX8 transcriptional activity in RMG-I cells; RMG-I TPO-luciferase reporter, SteadyGlo, 24 h; AID 652154; 1.2% of 360,000 active; inhibition, % at 12.6 µM;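 active means mean replicate inhibition at least 60% with every replicate also reaching 60%; inconclusive means only one of the two criteria is met; inactive means mean below 60% and not all replicates reaching 60%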;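 further: luciferase light reporting Pax8 driven TPO promoter activity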
EWS-Fli block = blocks EWS/Fli oncoprotein-driven transcription. A673 NR0B1-luciferase reporter, viability-normalised. inhibition, % at 12.6 µM. 0.67% of 350,000 active;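 active means mean inhibition of at least 50% after viability correction, with every replicate also passing that limit; inconclusive means mean reaches 50% but only one of two replicates passes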;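 further: firefly luciferase signal divided by Alamar Blue viability fluorescence both relative to DMSO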
Hits are given with their value; n = inactive; u = inconclusive; x = not tested or not shown; ! = a repeat was not active.

SMILES | Shn3 3UTR inh | ABHD5-PLIN5 inh | TRPM1 prom inh | Peg3 prom inh | PAX8 reporter | EWS-Fli block
Cc1cc(C)n(-c2nc(SCC(=O)O)c3c4c(sc3n2)COC(C)(C)C4)n1 | n | n | n | n | n | n
C[C@H](CO)N1C[C@H](C)[C@H](CN(C)S(=O)(=O)c2ccc(Cl)cc2)OCCCC[C@H](C)Oc2ccc(NS(=O)(=O)c3ccc(F)cc3)cc2C1=O | x | x | x | x | 81 | n
Cc1cccc(N2CCN(C(=O)c3cc4c(=O)n(C)c5ccccc5c4n3C)CC2C)c1 (stereo not given) | n | n | x | 59 | x | x
O=C(Nc1cccc(S(=O)(=O)N2CCOCC2)c1)c1ccc(Cl)nc1 | n | n | n | n | n | n
CCS(=O)(=O)Nc1ccc2c(c1)C(=O)N(C)[C@@H]1CC[C@H](CC(=O)N[C@@H]3CCN(Cc4ccccc4)C3)O[C@@H]1CO2 | x | x | x | x | n | n
CCC(=O)n1nc(-c2ccc(Cl)cc2)nc1N | n | n | n | n | n | n
Oc1c(I)cc(I)c2cccnc12 | 94 | n | n | n | 100 | 52
CC(C)Cc1nc2oc3c(Cl)ncnc3c2c2c1CCC2 | n | n | u | 106 | x | 58
C[C@H](CO)N1C[C@H](C)[C@H](CN(C)S(=O)(=O)c2ccc(Cl)cc2)OCc2ccccc2-c2c(n(C)c3ccccc23)C1=O | n | n | x | n | 88! | n
N#Cc1cccc(-c2ccc([C@@H]3[C@H]4CN(C(=O)Nc5ccccc5)CCCCN4[C@H]3CO)cc2)c1 | x | x | x | x | n | n
C/C=C/c1cnc2c(c1)C(=O)N([C@@H](C)CO)C[C@@H](C)[C@@H](CN(C)Cc1cncnc1)O2 | x | x | x | x | x | n
CCOC(=O)c1cnc(-n2nc(C)cc2C)nc1NCCc1ccccc1 | n | n | n | n | x | x
COc1ccc(Nc2nc3[nH]c(=O)cc(O)c3s2)cc1 | n | n | n | n | n | n
c1cc(SC2CCCCC2)cc(-c2nc3cnccn3c2NC2CCCCC2)c1 | n | n | n | 95 | n | n
CN1CCN(/N=C/c2ccc(N(c3ccccc3)c3ccccc3)cc2)CC1 | n | n | n | 97 | n | n
CO[C@H]1CC[C@@H]2CCOc3ccc(C#N)cc3C(=O)N(C)C[C@H](C)C(=O)N(C)C[C@@H]1O2 | x | x | x | x | n | n
Cc1nc(CN(C)c2ncnc3ccc(-c4ccc5c(c4)OCO5)cc23)cs1 | n | n | x | n | 65.8 | n
CC(C)NC(=O)N(C)C[C@H]1OCCCC[C@@H](C)Oc2ccc(NS(=O)(=O)c3ccc(Cl)cc3)cc2C(=O)N([C@H](C)CO)C[C@H]1C | x | x | x | x | n | n
CN(C)c1ccc2nc3ccc(=[N+](C)C)cc-3sc2c1 | n | n | 73 | n | n | n
CCCNC(=O)Nc1ccc2c(c1)C(=O)N(C)C[C@H](OC)[C@H](C)CN(C(C)=O)[C@H](C)CO2 | x | x | x | x | n | n
O=C(C[C@H]1C=C[C@H](NC(=O)Nc2ccccc2)[C@H](CO)O1)NCc1cccc(F)c1 | x | x | x | x | n | n
COc1cccc(C2CC(c3ccc(Cl)cc3Cl)Nc3nc(N)nn32)c1 (stereo not given) | x | n | n | n | x | x
O=C1OC(c2ccccc2)(c2ccc3cc(O)ccc3c2)c2ccccc21 (stereo not given) | n | n | n | 78.8 | n | n
c1ccc(CNc2nc(NCCc3ccncc3)c3sccc3n2)cc1 | n | n | x | 54 | 70 | n
C[C@@H]1CCCCO[C@@H](CN(C)C(=O)CCC(F)(F)F)[C@H](C)CN([C@@H](C)CO)C(=O)c2cc(NC(=O)c3ccccc3)ccc2O1 | x | x | x | x | n | n
SMILES | Shn3 3UTR inh | ABHD5-PLIN5 inh | TRPM1 prom inh | Peg3 prom inh | PAX8 reporter | EWS-Fli block
S=C1SCN(Cc2cccnc2)CN1Cc1cccnc1 | n | n | n | 67 | 93 | n
COc1ccc(S(=O)(=O)Nc2ccc3c(c2)C(=O)N([C@H](C)CO)C[C@@H](C)[C@H](CN(C)CC2CCCCC2)OCCCC[C@@H](C)O3)cc1 | x | x | x | x | n | n
C[C@@H]1CN([C@H](C)CO)C(=O)c2cc(NC(=O)C3CCCCC3)ccc2O[C@@H](C)CCCCO[C@@H]1CN(C)C(=O)CCCN(C)C | x | x | x | x | x | n
Cc1ccc(NC(=S)/C(C#N)=C2/Nc3ccccc3S2)cc1 | n | n | x | n | 83.9 | n
COc1ccc(C(=O)/C=C/Sc2nc3ccccc3o2)cc1 | x | n | n | 91 | n | 55
Cc1cc(-c2ccccc2)nc2cc(C(=O)NCc3ccco3)nn12 | n | 22.7 | n | n | n | n
CO[C@H]1CN(C)C(=O)c2ccc(NC(=O)c3ccc(F)cc3)cc2OC[C@H](C)N(C)C[C@@H]1C | x | x | x | x | n | x
OCCCCNCc1ccc(OCc2ccc(Cl)cc2Cl)cc1 | n | n | n | 100 | x | x
O=C(CSc1nc2c(c(=O)n1-c1ccc(Br)cc1)SCC2)NCc1ccco1 | 92 | n | n | n | x | n
CCCC#Cc1ccc([C@@H]2[C@H](C#N)N(S(=O)(=O)c3cccc(F)c3)[C@H]2CO)cc1 | x | x | x | x | 83 | n
C[C@@H]1CCCCO[C@H](CN(C)S(=O)(=O)c2ccc(F)cc2)[C@H](C)CN([C@H](C)CO)C(=O)c2cc(NS(=O)(=O)c3ccc(Cl)cc3)ccc2O1 | x | x | x | x | n | n
Cc1noc(C)c1NC(=O)N(C)C[C@H]1Oc2ccc(NC(=O)Nc3ccc(C(F)(F)F)cc3)cc2C(=O)N([C@@H](C)CO)C[C@H]1C | x | x | x | x | n | n
CN(C)c1nc(N/N=C\c2ccc(Cl)c([N+](=O)[O-])c2)nc(Nc2ccc(F)cc2)n1 | n | n | n | 64.7 | x | x
CCCc1cn(CC[C@@H]2CC[C@@H](NC(=O)C3CCC3)[C@@H](CO)O2)nn1 | x | x | x | x | n | n
COc1cccc(Nc2nc(NCC3CCCO3)c3ccccc3n2)c1 (stereo not given) | 88 | n | n | n | x | x
CCOc1ccc(-n2c(SCC(=O)NCc3ccco3)nc3c(c2=O)SCC3)cc1 | n | n | n | n | n | x
CC12CCC(O)CC1=CCC1C2CCC2(C)C3=NN=CC3CC12 (stereo not given) | n | n | n | 51.2 | n | n
CO[C@@H]1CN(C)C(=O)c2cc(NC(=O)C3CCCC3)ccc2OC[C@H](C)N(CCC(F)(F)F)C[C@@H]1C | x | x | x | x | n | n
Cc1cc(C)n(-c2nc(SCCN(C)C)c3c4c(sc3n2)CCCC4)n1 | n | n | n | 83 | x | x
Nc1c(C(=O)NCC2CCCO2)c2nc3ccccc3nc2n1/N=C/c1ccncc1 (stereo not given) | n | n | n | 59.5 | n | n
Cc1cccc(NC(=O)Cn2cc(C(=O)C3CC3)c3ccccc32)c1C | 87 | n | n | n | n | n
CNC[C@@H]1Oc2ccc(NC(=O)NC(C)C)cc2CC(=O)N([C@H](C)CO)C[C@@H]1C | x | x | x | x | n | n
COc1ccc(CN(C)C[C@@H]2OCCCC[C@@H](C)Oc3ccc(NC(=O)Nc4cccc5ccccc45)cc3C(=O)N([C@@H](C)CO)C[C@H]2C)cc1 | x | x | x | x | n | 64.1
